Assay results: PubChem BioAssay (NCI)
Compounds without any hit were thinned out: in the full panel of roughly 79,000, 15% have a hit. No stated cut-off is given here; in the data, active means growth inhibition above about 70%; inactive means the rest.

Assays:
[1] = NCI Yeast Anticancer Drug Screen. Data for the rad50 strain (AID 155);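 further: 0% = growth of vehicle-only cultures of the same strain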; conditions: S. cerevisiae rad50 strain growth inhibition; at 50.0 µM; hits give high values
In short: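 Compounds were tested on a yeast strain with an engineered DNA damage repair alteration; the reported value is growth inhibition normalised to vehicle treatment.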

[2] = NCI Yeast Anticancer Drug Screen. Data for the mec2-1 strain (AID 157); conditions: S. cerevisiae mec2-1 strain, at 50.0 µM, hits give high values
In short: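 Mutant yeast (mec2-1) grown with compound; growth inhibition relative to vehicle control reported.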

[3] = NCI Yeast Anticancer Drug Screen. Data for the sgs1 mgt1 strain (AID 161);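 further: 0% = growth of cultures given vehicle only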; conditions: S. cerevisiae sgs1 mgt1 strain, at 50.0 µM, hits give high values
In short: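 Compounds are added to genetically altered yeast, and growth is compared with cultures given vehicle alone to give percent inhibition.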

[4] = NCI Yeast Anticancer Drug Screen. Data for the cln2 rad14 strain (AID 165);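 further: 0% = growth equal to vehicle treated cultures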; conditions: S. cerevisiae cln2 rad14 strain, at 50.0 µM, hits give high values
In short: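 Readout is yeast growth inhibition versus vehicle-treated controls, using a strain with cln2 and rad14 alterations exposed to compound.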

[5] = NCI Yeast Anticancer Drug Screen. Data for the bub3 strain (AID 167); conditions: S. cerevisiae bub3 mutant strain, at 50.0 µM, hits give high values
In short: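 Growth of a checkpoint-deficient yeast mutant is measured after compound exposure. Values represent inhibition relative to vehicle.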

[6] = NCI Yeast Anticancer Drug Screen. Data for the mlh1 rad18 strain (AID 175); conditions: S. cerevisiae mlh1 rad18 strain growth inhibition; at 50.0 µM; hits give high values
In short: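 Genetically defined yeast (DNA repair-deficient) exposed to compounds; growth inhibition determined relative to vehicle.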

Measured: growth inhibition

CCCCCOc1ccc(C(=O)OC)cc1
inactive: [1] -25.9% | [2] -5.15% | [3] 6.2% | [4] -22.8% | [5] -0.1% | [6] -20%

Cc1oc2nc(N(C)C)nc(Cl)c2c1C
inactive: [1] 7.15% | [2] 5.8% | [3] 8.25% | [4] 12.5% | [5] 22.1% | [6] -15%

CC1(C)CC(C#N)CC(C)(C)N1O
inactive: [1] 1.9% | [2] -0.75% | [3] 0.5% | [4] -20.9% | [5] -4.8% | [6] -0.95%

c1cc2c(cc1CC1CO1)OCO2 (centres undefined)
inactive: [1] -12.2% | [2] -11.7% | [3] 0.85% | [4] -18.4% | [5] -22.5% | [6] 15%

COc1ccc(C(=O)Oc2ccccc2C)cc1
inactive: [1] 5.9% | [2] -26.4% | [3] -6.1% | [4] -11% | [5] -6.8% | [6] -1.95%

CCN(CC)CCOC(NC(C)=O)(c1ccccc1)c1ccccc1
inactive: [1] 3.5% | [2] -9.55% | [3] 9.85% | [4] 1.55% | [5] 14.8% | [6] 20%

O=C(/C=C/c1ccco1)CCN1CCOCC1
inactive: [1] 8.15% | [2] -4.6% | [3] 24.8% | [4] -44.1% | [5] -7.25% | [6] 13.8%

CC(C)(C)SC(=S)SCC(=O)c1cc2ccccc2o1
inactive: [1] 35.7% | [2] 3.5% | [3] 41.4% | [4] 30.1% | [5] 40.8% | [6] 37.9%

BrC12CC3CC(CC(C3)C1)C2
inactive: [1] 21.8% | [2] 13.1% | [3] 9.4% | [4] 11.1% | [5] 9.25% | [6] 12.8%

CC1CC12OC(=O)N(c1cc(Cl)cc(Cl)c1)C2=O (centres undefined)
inactive: [1] 1.7% | [2] 8.9% | [3] 14.3% | [4] 35.1% | [5] -2.05% | [6] 16.6%

Cc1ccccc1C(c1ccccc1C)c1ccccc1C
inactive: [1] -10.8% | [2] 1% | [3] -10.8% | [4] -15.6% | [5] 1.25% | [6] -19.6%

Nc1ccc2cccc(O)c2c1
inactive: [1] 44.1% | [2] 24.2% | [3] 12.9% | [4] -9.4% | [5] 34.2% | [6] 32.4%

CC(C)(NC(=O)c1cc(Cl)c2ccccc2c1O)C(=O)O
inactive: [1] 4.4% | [2] 2.8% | [3] 27.7% | [4] 22.9% | [5] 8.6% | [6] 17.7%

CC(=O)c1ccc(N2C(=O)C3c4[nH]c5ccccc5c4C4CCC(C(C)(C)C)CC4C3C2=O)cc1 (centres undefined)
inactive: [1] 42.8% | [2] -2.7% | [3] 0.5% | [4] 63% | [5] 16% | [6] 18.4%

CCOS(=O)(=O)CC(C)C(C)C (centres undefined)
inactive: [1] 4.75% | [2] -17.3% | [3] -7.8% | [4] -18.1% | [5] -5.65% | [6] -9.1%

CC(=O)Oc1ccccc1[C@H]1CC(=O)C[C@H](c2ccccc2OC(C)=O)C12C(=O)c1ccccc1C2=O
inactive: [1] -12.8% | [2] -18.4% | [3] -7.55% | [4] 30.1% | [5] -17.4% | [6] 9.3%

COC(CC1(OC)OC(=O)C=C1N)OC (centres undefined)
inactive: [1] -7.05% | [2] 20.1% | [3] -12.7% | [4] -28.3% | [5] 16.8% | [6] -3.05%

CS(=O)(=O)CC(O)c1ccccc1 (centres undefined)
inactive: [1] 4.8% | [2] -3.2% | [3] 2.95% | [4] -12.7% | [5] 6.65% | [6] -21.4%

OC(CBr)c1cc(-c2ccccc2)nc2c(Cl)cc(Cl)cc12 (centres undefined)
inactive: [1] 31.9% | [2] -8.45% | [3] 33.6% | [4] -16.7% | [5] 11.8% | [6] 50.8%

NCCCN(CCO)CCO
inactive: [1] -42.5% | [2] -3.1% | [3] -27.9% | [4] -31.9% | [5] -28.5% | [6] -20.4%

CCN(CC)C(=O)Oc1cc(C)c([N+](C)(C)C)cc1C(C)C
inactive: [1] 10.1% | [2] 6.7% | [3] 13.2% | [4] 17.8% | [5] 24.6% | [6] -27.7%

Cc1c2ccccc2nc(CS(=O)c2ccccc2)[n+]1[O-] (centres undefined)
inactive: [1] -8.8% | [2] 21.9% | [3] 20.1% | [4] -36.4% | [5] 16.8% | [6] 20.2%

CCCCC(CCCC)c1ccccn1
inactive: [1] -15.1% | [2] -10.9% | [3] 8.15% | [4] -18.2% | [5] 8.85% | [6] -14.4%

O=[N+]([O-])c1ccc(-c2nnn(C3CC3)c2N2CCCCC2)cc1
inactive: [1] -7.85% | [2] -5.6% | [3] -3.4% | [4] -0.5% | [5] -4.35% | [6] 5.15%

COC(=O)c1c(O)cc(OC)cc1OCc1ccccc1
inactive: [1] 10.7% | [2] -4.4% | [3] -4.8% | [4] 27.6% | [5] 31.4% | [6] 2.95%

CCCN1COC(OCCN(CC)CC)C(C)(C)C1 (centres undefined)
inactive: [1] 7.15% | [2] -4.35% | [3] -21.3% | [4] 6.7% | [5] 7.2% | [6] 12.9%

COc1ccccc1NC(=O)N(C)Cc1ccc(Cl)cc1
inactive: [1] 11.3% | [2] 18.6% | [3] 18.9% | [4] 3.75% | [5] 47.1% | [6] 33.1%

O=Cc1cccc(OC(=O)Nc2ccccc2)c1
inactive: [1] 39% | [2] 24.8% | [3] 24.5% | [4] -17.5% | [5] 17.1% | [6] 0.95%

CNC(=O)N(c1ccccc1)C1CCCCC1
inactive: [1] 15.8% | [2] 13.8% | [3] -2.5% | [4] -65.5% | [5] 9.8% | [6] 1.15%

C[N+]1(C)CCC2=CC(=O)CC(c3ccccc3)C2C1 (centres undefined)
inactive: [1] 11.7% | [2] -0.6% | [3] 12.6% | [4] 20.8% | [5] -3.3% | [6] -12%

CCOC(=O)C1C(C)=CC(=O)CC1C(C)C (centres undefined)
inactive: [1] 4.1% | [2] -8.5% | [3] 5.7% | [4] -20.6% | [5] -15.8% | [6] 5.2%

CCCC(C)C(C)O (centres undefined)
inactive: [1] -21.4% | [2] -45.6% | [3] 0.15% | [4] -11.1% | [5] -24.1% | [6] -14.8%

CCC(CC)C(=O)OCCOCCOC
inactive: [1] 30.2% | [2] 11.8% | [3] 14.9% | [4] 7.9% | [5] 23.6% | [6] 36.9%

O=C(O)CCCCC(=O)c1ccccc1
inactive: [1] 30.6% | [2] 12.2% | [3] 21% | [4] -0.25% | [5] 26.6% | [6] 24.9%

NNC(=O)c1csnn1
inactive: [1] -24.6% | [2] -22.6% | [3] -24.5% | [4] -25.4% | [5] -23.6% | [6] -7%

c1cnc2cccnc2c1
inactive: [1] -16.1% | [2] -30.4% | [3] -14.7% | [4] -6.15% | [5] -8.6% | [6] -9.9%

CCOC(=O)/C(=C/c1ccc(N(CCC#N)CCC#N)cc1C)NC(=O)/C=C/c1ccccc1
inactive: [1] -2.25% | [2] -5.85% | [3] -16.2% | [4] -20.6% | [5] -25.4% | [6] -9.65%

CN=Cc1ccccc1O.CN=Cc1ccccc1O.[Cu+2]
inactive: [1] 6.55% | [2] -8.6% | [3] -10.9% | [4] -73.8% | [5] -2.5% | [6] 3.05%

CC(C)CC(=O)OC1=C(O)C(=O)C(OC(=O)CC(C)C)=C(O)C1=O
inactive: [1] -5.45% | [2] -13.7% | [3] 2.1% | [4] -62.4% | [5] 0.1% | [6] 5.65%
